A selection: hits, their analogues and other compounds. The true share with any hit is near 6.1%.
DRD3 agonist: agonists of human D3 dopamine receptor. P35462. D3R DiscoveRx beta-arrestin cells, luminescence, 90 min. max activation, %. 0.58% of 410,000 active; in the data active = max activation above about 30%
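Agonist-mode cell screen: cells plated at 1500/well and incubated overnight at 37 °C, then exposed to library compounds for 90 min at 37 °C. Detection reagent was added for 30–60 min at room temperature, and luminescence was read.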
D1 antag: antagonists of human D1 dopamine receptor; P21728; activity change, negative = inhibition, % at 10 µM; 3.2% of 360,000 active; HEK293 TREx D1 cells, calcium flux, dopamine EC80; active compounds read low; AID 504652; in the data active = activity change below about -30%
Target sequence (P21728 whole entry, looked up): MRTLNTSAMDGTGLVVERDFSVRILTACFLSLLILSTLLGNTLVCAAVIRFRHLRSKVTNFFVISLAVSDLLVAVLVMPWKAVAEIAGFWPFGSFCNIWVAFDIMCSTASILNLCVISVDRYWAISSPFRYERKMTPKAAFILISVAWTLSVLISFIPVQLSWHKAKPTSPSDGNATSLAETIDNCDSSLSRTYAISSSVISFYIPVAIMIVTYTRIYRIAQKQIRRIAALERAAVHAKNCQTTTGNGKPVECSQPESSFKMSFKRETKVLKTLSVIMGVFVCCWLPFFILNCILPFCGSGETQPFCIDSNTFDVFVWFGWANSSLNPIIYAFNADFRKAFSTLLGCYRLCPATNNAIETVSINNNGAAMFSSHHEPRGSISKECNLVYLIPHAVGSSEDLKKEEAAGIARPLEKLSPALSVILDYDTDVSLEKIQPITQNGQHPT
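Tetracycline-induced HEK293 Trex D1 cells, force-coupled to calcium, dye-loaded; compounds added and read 180 s, then EC80 dopamine added and calcium flux tracked kinetically another 180 s.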
D1 agonist: agonists of human D1 dopamine receptor. P21728. HEK293 T-REx D1 cells, calcium flux, agonist mode. activation, % at 2 µM. 1% of 360,000 active. AID 504660; in the data active = activation above about 30%
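Agonism was scored from calcium flux recorded over 180 s (1 read/s) after pintool compound addition, following a 10-cycle baseline. Cells were inducible force-coupled HEK293 TREx D1, plated overnight at 30 C and loaded with no-wash calcium dye.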
D1 PAM: enhances dopamine response at the human D1 receptor; potentiation, % at 10 µM; HEK293 TREx D1 cells, calcium flux, dopamine EC20 potentiation; 0.036% of 360,000 active; AID 504651; in the data active = potentiation above about 30%
DRD3 antagonist: blocks the human D3 dopamine receptor. P35462. D3R cells, DiscoveRx beta-arrestin luminescence, antagonist mode; active compounds read low. max response, negative = inhibition, %. 2.5% of 360,000 active. AID 652054; in the data active = max response below about -50%; inconclusive = no clear call, values can overlap the other calls
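Cells plated overnight at 1500 cells/well, then exposed to library compounds with dopamine controls for 90 minutes at 37 degrees C. DiscoveRx reagent added for 30–60 minutes at room temperature; luminescence read, quantitative HTS format.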
Each line names hits and unclear results; the compound was inactive in the other large screens; ! = not confirmed by another sample.

CCc1ccc(Nc2n[n+](-c3ccccc3)c(-c3cc(OC)c(OC)cc3Br)s2)cc1	DRD3 antagonist -51
CCCC12CN3CC(CCC)(CN(C1)C3c1ccc(OCc3ccccc3)cc1)C2=O (stereo unspecified)	none (no result: DRD3 antagonist)
Brc1ccc(CN2C3=NCCCN3c3ccccc32)cc1	D1 agonist 30
CC1(C)CC(=O)C2=C(C1)OC(/N=C/N1CCCC1)=C(C#N)C2c1ccccc1 (stereo unspecified)	D1 antag -95.0
O=c1c(O)c(-c2cccs2)oc2ccccc12	D1 agonist 252, DRD3 antagonist inconclusive
C=CS(=O)(=O)c1ccc(Oc2ccc(S(=O)(=O)C=C)cc2)cc1	DRD3 antagonist -91.4
CCc1ccc(-n2c(N3CCN(c4cccc(C)c4C)CC3)nc3ccccc3c2=O)cc1	none (no result: DRD3 antagonist)
COc1nnc(-c2ccc(N3CCOCC3)c(NC(=O)c3ccccc3)c2)c2ccccc12	none
O=C(Cn1cnc2ccccc2c1=O)N1CCN(c2ccccc2)CC1	D1 antag -36
Fc1ccc(CN2CCCCCCC2)cc1F	DRD3 antagonist -65.0
COc1ccc(-n2nc3c(N4CCCC(C(=O)NCc5ccc(C)cc5)C4)nnc(C)c3c2C)cc1 (stereo unspecified)	none (no result: DRD3 antagonist)
Cc1ccc(Cl)cc1NC(=O)c1ccc(-c2nc(CSc3ccccc3)c(C)o2)cc1	none (no result: DRD3 antagonist)
C=CCn1c(Oc2ccc(C=O)cc2OCC)nc2c1c(=O)n(C)c(=O)n2C	D1 antag -61.3
Cc1ccc(N(C)C(=O)C2CCN(S(=O)(=O)c3ccc4c(c3)oc(=O)n4C)CC2)cc1	none
Cc1cccc(C(=O)N2CCc3cc(-c4nc(NC(=O)CN5CCCC5)sc4C)ccc32)c1	none
COc1ccc(CNC(=O)Cn2c(=O)nc(-c3ccccc3F)c3cc(Cl)ccc32)cc1	none (no result: DRD3 antagonist)
COc1ccc(NC(=O)c2ccc(COc3ccccc3Br)o2)cc1OC	D1 antag -37
O=C1C(C=NCCN2CCOCC2)=C(O)c2ccccc21	none
O=C(CSc1ccccc1F)OCC(=O)N1CCN(C(=O)c2ccco2)CC1	none
Clc1cccc(-c2ccc(CNCc3ccccn3)o2)c1	none
Cc1ccc(CNC(=O)CCCn2nc(C)c3c(C)n(-c4ccccc4)nc3c2=O)cc1	none
COC(=O)c1cccc(NC(=O)CN2CCN(Cc3ccccc3)CC2)c1	DRD3 antagonist -50
CNC(=S)N1CCN(c2ccc(Cl)c(Cl)c2)CC1	D1 antag -31
CCOc1ccc(C(=O)Nc2nnc(S(=O)(=O)Nc3ccccc3)s2)cc1	none (no result: DRD3 antagonist)
CCOc1ccc2oc(=O)cc(CN3CCN(C(=O)c4ccc(Cl)cc4)CC3)c2c1	none (no result: DRD3 antagonist)
COc1ccc(S(=O)(=O)N2CCCCC2)cc1NC(=O)CN(C)C1CCCCC1	none
COc1ccc(CCNC(=O)c2c(C)oc3ncn(CC(C)C)c(=O)c23)c(OC)c1	D1 antag -30 (no result: DRD3 antagonist)
O=C(N/N=C\c1c(O)ccc2ccccc12)c1ccc(O)cc1	none
COc1cccc(C(=O)Nc2ccncc2)c1	D1 antag -59 (no result: DRD3 agonist, DRD3 antagonist)
COc1cc(C2C(C(C)=O)=C(O)C(=O)N2CCc2c[nH]c3ccccc23)ccc1O (stereo unspecified)	DRD3 antagonist -56
COc1ccc(C(=O)Oc2cccnc2)cc1	D1 antag -32
CCOC(=O)C1CCN(C/C=C/c2ccccc2[N+](=O)[O-])CC1	DRD3 antagonist -56.0
CCOc1cc2[nH]c(=O)n(CCCCC(=O)N3CCN(c4ccccc4OC)CC3)c(=O)c2cc1OCC	none (no result: DRD3 antagonist)
Cc1ccccc1CSc1nnc(NC(=O)C2COc3ccccc3O2)s1 (stereo unspecified)	none
NC(=O)NC(c1ccccc1)c1ccccc1	D1 agonist 184.7, D1 PAM 34.8 (no result: D1 antag)
COc1ccc(/C=C/C(=O)c2ccc3c(c2)OCCO3)cc1[N+](=O)[O-]	DRD3 antagonist -51
CC12CCC(C(=O)N(CCCCN3CCN(c4ccccn4)CC3)C1=O)C2(C)C (stereo unspecified)	DRD3 agonist 85.8
CCC(Sc1nc2nccnc2c(=O)n1Cc1ccc(C)cc1)C(=O)NC1CCCCC1 (stereo unspecified)	none (no result: DRD3 antagonist)
COc1cc(/C=N\NC(=O)CC#N)ccc1OC/C=C/c1ccccc1	D1 antag -38
Clc1ccccc1N=C1SCCS1	D1 agonist 36
COc1cc(CN2CC(=O)N(c3ccc(C)c(C)c3)C2=S)cc(OC)c1OC	none
O=C(COc1ccc(C(=O)c2ccccc2)cc1)NC1CCCCC1	D1 antag -31
CC(C)CNC(=O)c1ccccc1NC(=O)c1ccc(CSc2ccccc2)cc1	D1 agonist 32
Nc1nc2c(s1)CCCCCCCCCC2	none
O=C(/C=C/c1ccco1)OCC1CCCN2CCCCC12 (stereo unspecified)	none
O=C(Cc1ccc(Cl)cc1)Nc1nnc2n1CCS2	none (no result: DRD3 antagonist)
COc1ccc(-c2[nH]c(-c3ccc4c(c3)OCO4)nc2-c2ccccc2)cc1	D1 antag -75.7
Cc1ccc(C(=O)CSc2nc3cccnc3n2C)cc1	D1 antag -37
COc1ccc(C(=O)N/N=C(\c2ccccc2)c2ccccn2)cc1	DRD3 antagonist -56
Cc1ccc(OCC(O)CN2CCN(Cc3ccc4c(c3)OCO4)CC2)c(C)c1 (stereo unspecified)	DRD3 antagonist -59.8
Cc1ccc2nc(-c3ccc(NC(=S)NC(=O)C(C)C)cc3)sc2c1	none
CSc1ccc(/C=N/Nc2nc(C)cc(=O)[nH]2)cc1	D1 antag -30
O=c1cc(-c2cccs2)oc2ccc(Cl)cc12	DRD3 antagonist inconclusive
O=C1COc2ccc(C(=O)COC(=O)CCSc3ccccc3)cc2N1	D1 antag -31
CCC(C)NCCOCCOc1ccc(Cl)c2ccccc12 (stereo unspecified)	D1 antag -45.2, D1 agonist 57.5, DRD3 antagonist -55.6
Cc1ccccc1OCC(O)CN(CCO)Cc1ccccc1 (stereo unspecified)	D1 antag -47.5
COc1nc(-c2ccccc2)ccc1-c1noc(-c2cccs2)n1	none (no result: D1 antag, D1 agonist, D1 PAM)
CSc1ccccc1OCc1cc(C(=O)N2CCc3c(Cl)cccc3C2)no1	DRD3 agonist 32
O=C1NC(=S)NC1=Cc1ccc(O)cc1	none (no result: D1 antag, D1 agonist, D1 PAM)
